Source: PubChem BioAssay (NCI)
About 79,000 compounds went through this panel and 15% of them were active in at least one assay; those are over-represented in the sample as a whole. Active and inactive are the calls of the source. No stated cut-off is given here; in the data, active means growth inhibition above about 70%; inactive means the rest.

Experiments:
[1] = NCI Yeast Anticancer Drug Screen. Data for the rad52 strain (AID 147);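 further: 0% = growth of vehicle-treated control cultures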; details: S. cerevisiae rad52 mutant growth inhibition, stronger effect = higher value
Procedure, shortened: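 Screen used a yeast mutant impaired in DNA repair. After compound exposure, growth was measured. Values reflect inhibition compared with vehicle-treated cells.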

[2] = NCI Yeast Anticancer Drug Screen. Data for the wt1 strain (AID 149);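 further: 0% = growth of vehicle-treated wt1 cultures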; details: S. cerevisiae wt1 strain (SPY 50644) growth inhibition, stronger effect = higher value
Procedure, shortened: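 Yeast wt1 strain exposed to compounds; growth inhibition measured relative to vehicle-treated controls.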

[3] = NCI Yeast Anticancer Drug Screen. Data for the rad50EPP+ strain (AID 151);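 further: 0% = growth of vehicle-treated control cultures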; details: S. cerevisiae rad50 mutant strain, stronger effect = higher value
Procedure, shortened: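 Exposing the rad50EPP+ strain to each compound, growth was compared with vehicle-only cultures to give inhibition.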

[4] = NCI Yeast Anticancer Drug Screen. Data for the rad50 strain (AID 155);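 further: 0% = growth of vehicle-only cultures of the same strain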; details: S. cerevisiae rad50 strain growth inhibition, stronger effect = higher value
Procedure, shortened: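 Yeast carrying a defined DNA repair defect were exposed to test compounds, and growth was compared with vehicle-treated controls to give percent inhibition.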

[5] = NCI Yeast Anticancer Drug Screen. Data for the mec2-1 strain (AID 157); details: S. cerevisiae mec2-1 strain, stronger effect = higher value
Procedure, shortened: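 Readout is yeast growth inhibition, normalised to vehicle-treated controls, in the mec2-1 strain exposed to compound.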

[6] = NCI Yeast Anticancer Drug Screen. Data for the rad14 strain (AID 159);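 further: 0% = growth of vehicle-treated control cultures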; details: S. cerevisiae rad14 strain growth inhibition, stronger effect = higher value
Procedure, shortened: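 Yeast cells carrying a defined DNA-repair defect were exposed to compounds, and growth inhibition was calculated relative to vehicle-treated control cultures.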

[7] = NCI Yeast Anticancer Drug Screen. Data for the sgs1 mgt1 strain (AID 161);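 further: 0% = growth of cultures given vehicle only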; details: S. cerevisiae sgs1 mgt1 strain, stronger effect = higher value
Procedure, shortened: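 This yeast growth screen uses a strain with defined DNA-repair lesions; compound-treated growth is compared with vehicle-treated growth.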

[8] = NCI Yeast Anticancer Drug Screen. Data for the CLN2oe strain (AID 163);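 further: 0% = growth of vehicle-only control cultures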; details: S. cerevisiae CLN2oe strain, stronger effect = higher value
Procedure, shortened: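 Values reflect how much compound exposure reduced yeast growth, referenced to vehicle-exposed cells. Assay organism is a strain with a defined genetic change affecting cell-cycle control.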

[9] = NCI Yeast Anticancer Drug Screen. Data for the cln2 rad14 strain (AID 165);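 further: 0% = growth equal to vehicle treated cultures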; details: S. cerevisiae cln2 rad14 strain, stronger effect = higher value
Procedure, shortened: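 Relative to vehicle controls, growth inhibition of compound-treated cln2 rad14 yeast was recorded.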

[10] = NCI Yeast Anticancer Drug Screen. Data for the bub3 strain (AID 167); details: S. cerevisiae bub3 mutant strain, stronger effect = higher value
Procedure, shortened: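 Compounds were applied to a genetically altered yeast strain carrying a cell-cycle control defect. Growth inhibition was scored against vehicle-treated controls.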

[11] = NCI Yeast Anticancer Drug Screen. Data for the wt2 strain (AID 169);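 further: 0% = growth of vehicle-treated yeast cultures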; details: S. cerevisiae wt2 strain growth inhibition, stronger effect = higher value
Procedure, shortened: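 Values express reduction in yeast growth under compound treatment, referenced to vehicle-treated cells.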

[12] = NCI Yeast Anticancer Drug Screen. Data for the mlh1 strain (AID 171);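 further: 0% = growth of vehicle-treated control cultures of the same strain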; details: S. cerevisiae mlh1 strain growth inhibition, stronger effect = higher value
Procedure, shortened: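 Steps: expose the defined-mutant yeast strain to compound; expose a parallel culture to vehicle; measure growth; express compound effect as inhibition relative to the vehicle culture.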

[13] = NCI Yeast Anticancer Drug Screen. Data for the sgs1 strain (AID 173);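 further: 0% = growth of vehicle-only control cultures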; details: S. cerevisiae sgs1 mutant, stronger effect = higher value
Procedure, shortened: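 Treat defined-mutant yeast with compound; measure growth; calculate inhibition relative to vehicle-treated cells.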

[14] = NCI Yeast Anticancer Drug Screen. Data for the mlh1 rad18 strain (AID 175); details: S. cerevisiae mlh1 rad18 strain growth inhibition, stronger effect = higher value
Procedure, shortened: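 Test agents were incubated with a yeast strain of defined genotype (DNA damage repair defect). Inhibition of growth was derived by comparison with vehicle-exposed cultures.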

[15] = NCI Yeast Anticancer Drug Screen. Data for the rad18 strain (AID 177); details: S. cerevisiae rad18 mutant growth inhibition, stronger effect = higher value
Procedure, shortened: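 A genetically defined yeast mutant impaired in DNA damage repair was treated with test compounds, then its growth was measured against cultures receiving vehicle alone.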

[16] = at 5.0 µM (retest, dose inferred, filed as 0.5)
[17] = at 50.0 µM (retest, dose inferred, filed as 5.0)

Measured: growth inhibition

O=C(c1cc(=O)c2ccc(O)cc2o1)c1ccc(Cl)cc1Cl
active: [1]; at 33.0 µM 90% | [1]; at 100.0 µM 92% | [2]; at 33.0 µM 75% | [2]; at 100.0 µM 92% | [3]; at 33.0 µM 94% | [3]; at 100.0 µM 96% | [4]; at 33.0 µM 94% | [4]; [17] 95% | [4]; at 50.0 µM 86.5% | [4]; at 100.0 µM 93% | [5]; at 33.0 µM 80% | [5]; [17] 95% | [5]; at 50.0 µM 85.2% | [5]; at 100.0 µM 93% | [6]; at 33.0 µM 76% | [6]; at 100.0 µM 91% | [7]; [17] 92% | [7]; at 50.0 µM 88% | [8]; at 33.0 µM 94% | [8]; at 100.0 µM 92% | [9]; [17] 93% | [9]; at 50.0 µM 78.2% | [10]; at 33.0 µM 95% | [10]; [17] 97% | [10]; at 50.0 µM 88.5% | [10]; at 100.0 µM 94% | [11]; at 100.0 µM 88% | [12]; at 33.0 µM 91% | [12]; at 100.0 µM 92% | [13]; at 33.0 µM 95% | [13]; at 100.0 µM 94% | [14]; [17] 96% | [14]; at 50.0 µM 85.5% | [15]; at 33.0 µM 94% | [15]; at 100.0 µM 94%
inactive: [1]; at 1.2 µM -31% | [1]; at 3.7 µM -32% | [1]; at 11.0 µM 8% | [2]; at 1.2 µM -6% | [2]; at 3.7 µM 1% | [2]; at 11.0 µM -2% | [3]; at 1.2 µM -23% | [3]; at 3.7 µM -7% | [3]; at 11.0 µM 52% | [4]; at 1.2 µM -11% | [4]; at 3.7 µM -16% | [4]; [16] 23% | [4]; at 11.0 µM 12% | [5]; at 1.2 µM -27% | [5]; at 3.7 µM -13% | [5]; [16] -30% | [5]; at 11.0 µM 5% | [6]; at 1.2 µM 2% | [6]; at 3.7 µM 4% | [6]; at 11.0 µM 19% | [7]; [16] 3% | [8]; at 1.2 µM -23% | [8]; at 3.7 µM -8% | [8]; at 11.0 µM 23% | [9]; [16] 13% | [10]; at 1.2 µM -16% | [10]; at 3.7 µM -11% | [10]; [16] 23% | [10]; at 11.0 µM 46% | [11]; at 1.2 µM -4% | [11]; at 3.7 µM -4% | [11]; at 11.0 µM 0% | [11]; at 33.0 µM 68% | [12]; at 1.2 µM -19% | [12]; at 3.7 µM -7% | [12]; at 11.0 µM 33% | [13]; at 1.2 µM -18% | [13]; at 3.7 µM -14% | [13]; at 11.0 µM 60% | [14]; [16] 37% | [15]; at 1.2 µM -6% | [15]; at 3.7 µM -19% | [15]; at 11.0 µM 19%
